The text below walks through data of the supplement of paper PMC10849652.

Targets with a hit are over-represented here; the source holds about 7,900 in all. About 0.6% of all pairs of compound and target were hits. Unmarked numbers belong to inactive results.

Chain of UniProt Q16600 (Q16600 whole entry, looked up): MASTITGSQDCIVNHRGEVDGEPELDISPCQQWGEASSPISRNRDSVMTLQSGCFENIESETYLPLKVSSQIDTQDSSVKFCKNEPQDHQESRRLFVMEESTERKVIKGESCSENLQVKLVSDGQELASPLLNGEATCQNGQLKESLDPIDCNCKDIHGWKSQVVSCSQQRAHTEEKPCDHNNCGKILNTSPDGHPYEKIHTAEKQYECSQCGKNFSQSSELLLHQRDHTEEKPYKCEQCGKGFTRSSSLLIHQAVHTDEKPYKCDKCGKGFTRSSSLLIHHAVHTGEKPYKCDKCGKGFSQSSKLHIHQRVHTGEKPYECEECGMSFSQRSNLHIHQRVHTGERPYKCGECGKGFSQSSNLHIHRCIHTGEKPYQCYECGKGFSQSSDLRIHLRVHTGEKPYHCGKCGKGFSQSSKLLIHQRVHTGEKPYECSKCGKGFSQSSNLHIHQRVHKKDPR
Chain of UniProt O15014 (O15014 whole entry, looked up): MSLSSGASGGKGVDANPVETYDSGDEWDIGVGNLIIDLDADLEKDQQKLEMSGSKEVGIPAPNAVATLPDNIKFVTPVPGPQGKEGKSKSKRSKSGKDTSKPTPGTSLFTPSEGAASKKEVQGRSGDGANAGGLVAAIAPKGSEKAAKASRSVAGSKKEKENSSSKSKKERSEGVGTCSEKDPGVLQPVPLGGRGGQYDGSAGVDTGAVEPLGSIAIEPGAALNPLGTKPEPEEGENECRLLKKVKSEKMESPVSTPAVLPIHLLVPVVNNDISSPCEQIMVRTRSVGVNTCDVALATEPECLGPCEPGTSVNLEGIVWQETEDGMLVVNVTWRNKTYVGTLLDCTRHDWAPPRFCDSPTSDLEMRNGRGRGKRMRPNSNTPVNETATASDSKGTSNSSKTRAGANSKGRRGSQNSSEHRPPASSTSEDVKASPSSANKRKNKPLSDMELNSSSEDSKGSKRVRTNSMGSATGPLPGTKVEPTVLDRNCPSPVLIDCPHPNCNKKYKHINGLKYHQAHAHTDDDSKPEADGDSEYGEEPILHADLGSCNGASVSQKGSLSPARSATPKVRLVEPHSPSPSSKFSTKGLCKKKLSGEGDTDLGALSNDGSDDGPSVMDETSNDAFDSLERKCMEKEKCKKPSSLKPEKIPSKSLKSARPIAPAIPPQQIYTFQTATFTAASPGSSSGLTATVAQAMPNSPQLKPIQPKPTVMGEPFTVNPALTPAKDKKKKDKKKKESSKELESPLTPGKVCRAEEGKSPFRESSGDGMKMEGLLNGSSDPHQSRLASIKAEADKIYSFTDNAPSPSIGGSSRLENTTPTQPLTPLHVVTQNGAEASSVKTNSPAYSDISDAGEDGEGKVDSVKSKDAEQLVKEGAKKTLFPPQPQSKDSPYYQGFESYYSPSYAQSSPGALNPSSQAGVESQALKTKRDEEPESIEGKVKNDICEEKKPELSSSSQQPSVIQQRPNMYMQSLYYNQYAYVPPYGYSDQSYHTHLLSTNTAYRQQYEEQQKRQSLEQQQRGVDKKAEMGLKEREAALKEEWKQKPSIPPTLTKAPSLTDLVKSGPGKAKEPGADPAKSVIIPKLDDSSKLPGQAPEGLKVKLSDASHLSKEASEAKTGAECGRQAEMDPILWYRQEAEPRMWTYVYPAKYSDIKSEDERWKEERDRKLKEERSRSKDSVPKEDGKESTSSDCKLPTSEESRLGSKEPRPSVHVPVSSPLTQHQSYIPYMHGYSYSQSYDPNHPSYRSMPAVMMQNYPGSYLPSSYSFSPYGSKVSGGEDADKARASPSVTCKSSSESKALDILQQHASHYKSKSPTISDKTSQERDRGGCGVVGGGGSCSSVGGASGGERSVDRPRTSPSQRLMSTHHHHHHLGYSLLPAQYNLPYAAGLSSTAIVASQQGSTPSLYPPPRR
Chain of UniProt O43264 (O43264 whole entry, looked up): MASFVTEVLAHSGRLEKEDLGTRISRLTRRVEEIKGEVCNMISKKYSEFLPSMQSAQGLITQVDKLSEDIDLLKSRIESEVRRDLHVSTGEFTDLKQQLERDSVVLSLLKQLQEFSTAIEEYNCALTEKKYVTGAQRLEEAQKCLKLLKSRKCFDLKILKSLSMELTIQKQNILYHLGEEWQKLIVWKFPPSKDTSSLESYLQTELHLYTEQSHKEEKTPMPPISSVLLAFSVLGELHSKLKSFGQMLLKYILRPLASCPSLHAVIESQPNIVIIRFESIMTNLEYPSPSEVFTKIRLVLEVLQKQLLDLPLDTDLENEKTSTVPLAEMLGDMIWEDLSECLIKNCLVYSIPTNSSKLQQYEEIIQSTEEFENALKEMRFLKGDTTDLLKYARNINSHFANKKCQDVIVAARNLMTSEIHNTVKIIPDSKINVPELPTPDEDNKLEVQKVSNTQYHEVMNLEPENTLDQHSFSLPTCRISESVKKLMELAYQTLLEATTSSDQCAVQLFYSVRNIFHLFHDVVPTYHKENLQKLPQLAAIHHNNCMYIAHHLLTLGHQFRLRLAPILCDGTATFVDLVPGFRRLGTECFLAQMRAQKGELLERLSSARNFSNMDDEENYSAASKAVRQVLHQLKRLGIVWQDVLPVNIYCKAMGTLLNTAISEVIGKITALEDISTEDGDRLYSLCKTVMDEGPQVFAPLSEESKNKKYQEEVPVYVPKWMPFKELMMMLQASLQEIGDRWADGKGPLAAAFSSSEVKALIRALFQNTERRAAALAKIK
Chain of UniProt Q9H900 (Q9H900 whole entry, looked up): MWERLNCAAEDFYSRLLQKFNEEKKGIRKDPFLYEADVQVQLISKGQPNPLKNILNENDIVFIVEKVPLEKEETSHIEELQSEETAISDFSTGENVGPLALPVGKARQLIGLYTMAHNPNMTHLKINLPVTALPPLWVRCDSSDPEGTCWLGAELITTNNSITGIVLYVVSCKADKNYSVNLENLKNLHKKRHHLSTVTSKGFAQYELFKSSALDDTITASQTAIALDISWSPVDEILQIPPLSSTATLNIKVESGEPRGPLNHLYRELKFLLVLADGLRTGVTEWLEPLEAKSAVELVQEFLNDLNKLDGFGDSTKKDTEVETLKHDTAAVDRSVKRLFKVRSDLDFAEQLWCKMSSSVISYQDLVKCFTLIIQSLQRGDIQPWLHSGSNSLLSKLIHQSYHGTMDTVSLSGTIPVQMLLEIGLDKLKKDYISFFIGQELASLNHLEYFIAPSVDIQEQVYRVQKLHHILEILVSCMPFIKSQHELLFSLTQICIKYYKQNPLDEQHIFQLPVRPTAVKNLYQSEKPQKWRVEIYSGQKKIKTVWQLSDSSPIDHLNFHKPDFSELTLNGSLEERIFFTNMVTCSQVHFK
Chain of UniProt P27348 (P27348 whole entry, looked up): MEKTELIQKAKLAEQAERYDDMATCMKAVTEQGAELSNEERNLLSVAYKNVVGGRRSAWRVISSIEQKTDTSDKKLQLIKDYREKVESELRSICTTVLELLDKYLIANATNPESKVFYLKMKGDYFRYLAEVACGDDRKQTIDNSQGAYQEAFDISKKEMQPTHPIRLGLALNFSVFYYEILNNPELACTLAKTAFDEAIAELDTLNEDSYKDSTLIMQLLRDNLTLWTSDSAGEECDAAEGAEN
Chain of UniProt O95159 (O95159 whole entry, looked up): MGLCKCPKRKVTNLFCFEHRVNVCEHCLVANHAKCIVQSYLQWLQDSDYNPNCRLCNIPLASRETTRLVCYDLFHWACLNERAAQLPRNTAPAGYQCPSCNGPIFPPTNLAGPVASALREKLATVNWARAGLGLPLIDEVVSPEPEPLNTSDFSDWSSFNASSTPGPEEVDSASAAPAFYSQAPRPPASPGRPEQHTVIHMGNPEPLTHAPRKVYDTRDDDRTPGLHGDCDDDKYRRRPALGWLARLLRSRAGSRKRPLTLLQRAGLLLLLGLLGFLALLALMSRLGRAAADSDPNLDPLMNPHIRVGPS
Chain of UniProt Q969S3 (Q969S3 whole entry, looked up): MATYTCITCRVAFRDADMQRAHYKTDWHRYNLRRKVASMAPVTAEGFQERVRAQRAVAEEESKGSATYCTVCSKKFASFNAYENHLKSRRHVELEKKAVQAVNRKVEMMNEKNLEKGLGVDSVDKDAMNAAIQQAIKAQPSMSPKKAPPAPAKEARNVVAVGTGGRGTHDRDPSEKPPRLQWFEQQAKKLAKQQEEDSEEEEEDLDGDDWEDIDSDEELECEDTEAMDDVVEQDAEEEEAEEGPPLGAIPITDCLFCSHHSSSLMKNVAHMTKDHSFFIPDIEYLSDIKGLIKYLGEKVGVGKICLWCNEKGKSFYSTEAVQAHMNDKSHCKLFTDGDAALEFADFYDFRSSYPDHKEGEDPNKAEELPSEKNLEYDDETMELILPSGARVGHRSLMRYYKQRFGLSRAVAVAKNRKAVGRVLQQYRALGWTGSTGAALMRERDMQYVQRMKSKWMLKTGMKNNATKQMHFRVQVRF
Chain of UniProt Q8IUH5 (Q8IUH5 whole entry, looked up): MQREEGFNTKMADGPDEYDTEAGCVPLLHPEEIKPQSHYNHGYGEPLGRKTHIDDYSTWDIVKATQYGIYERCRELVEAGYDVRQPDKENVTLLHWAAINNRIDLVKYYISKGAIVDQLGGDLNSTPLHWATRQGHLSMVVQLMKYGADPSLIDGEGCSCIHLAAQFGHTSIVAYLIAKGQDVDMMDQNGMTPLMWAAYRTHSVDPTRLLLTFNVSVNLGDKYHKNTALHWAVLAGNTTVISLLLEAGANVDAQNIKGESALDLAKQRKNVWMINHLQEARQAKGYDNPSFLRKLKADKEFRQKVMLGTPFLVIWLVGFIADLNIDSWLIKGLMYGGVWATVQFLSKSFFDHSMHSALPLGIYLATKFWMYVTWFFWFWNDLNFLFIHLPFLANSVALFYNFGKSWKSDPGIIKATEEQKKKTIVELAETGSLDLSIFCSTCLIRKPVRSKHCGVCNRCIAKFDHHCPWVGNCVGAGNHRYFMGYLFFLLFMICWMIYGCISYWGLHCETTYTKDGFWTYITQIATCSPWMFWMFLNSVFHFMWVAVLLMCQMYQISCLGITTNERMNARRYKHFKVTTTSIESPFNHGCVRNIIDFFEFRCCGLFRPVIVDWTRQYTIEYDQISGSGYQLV

Compound in the first test: CC1=C(SC2=C1C(=N[C@H](C3=NN=C(N32)C)CC(=O)N)C4=CC=C(C=C4)Cl)C
Put plainly: log2 fold change, soluble protein after heating vs DMSO (PISA); higher = thermal stabilisation; K562 cells, 10 uM, 30 min; active = over 0.2 and 3.5 SD of the protein, either way, in both replicates (recomputed). The gist of the method:
(§1)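 K562 cells at 2×10^6 cells/mL were treated for 30 min with 10 μM compound, and aliquots were heated for 3 min over 48°C-58°C before pooling. Extraction used PBS with 0.5% NP-40 at 4°C, and soluble protein was the supernatant after 21,000xg for 90 min, measured by TMTpro 16plex LC-MS/MS with channel sums equalised. Thermal stability values, relative to control samples and from duplicates, are log2 fold changes.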
For the target ZCCHC9 (UniProt Q8N567), the log2 fold change was -0.074.
Still for that read-out and setting: in the case of ZWILCH (UniProt Q9H900) it was 0.036; in that of YWHAB (UniProt P31946), 0.024; in that of ZBTB43 (UniProt O43298), 0.013.
As to YWHAQ (UniProt P27348), the log2 fold change is 0.009.
Regarding ZDHHC17 (UniProt Q8IUH5), the log2 fold change was 0.062.
Turning to ZNF609 (UniProt O15014), the log2 fold change is -0.008.
As to ZFPL1 (UniProt O95159), the log2 fold change is 0.084.
In the case of ZMYM3 (UniProt Q14202), the log2 fold change was 0.055.
For the target ZNF622 (UniProt Q969S3), the log2 fold change is 0.033.
As to ZNF239 (UniProt Q16600), the log2 fold change was -0.151.
With ZW10 (UniProt O43264), the log2 fold change was 0.044.

Compound in a further test: CC1=C2C(=CC=C1)N=C(N(C2=O)C3=CC=CC=C3C)CN4C=NC5=C(N=CN=C54)N
The test is described as above. The gist of the method:
as §1
In the case of ZCCHC9 (UniProt Q8N567), the log2 fold change was -0.202.
Take ZWILCH (UniProt Q9H900): the log2 fold change is 0.063.
YWHAB (UniProt P31946): the log2 fold change was -0.01.
For ZBTB43 (UniProt O43298), the log2 fold change is 0.055.
In the case of YWHAQ (UniProt P27348), the log2 fold change was -0.152.
On to ZDHHC17 (UniProt Q8IUH5), for which the log2 fold change was -0.082.
As for ZNF609 (UniProt O15014), the log2 fold change is 0.148.
Take ZFPL1 (UniProt O95159): the log2 fold change is 0.063.
Consider ZMYM3 (UniProt Q14202), for which the log2 fold change is -0.02.
Regarding ZNF622 (UniProt Q969S3), the log2 fold change was 0.073.
Still for that read-out and setting: to ZNF239 (UniProt Q16600) belongs -0.06; to ZW10 (UniProt O43264), 0.018.

Compound in another test: Cc1sc2c(c1C)C(c1ccc(Cl)cc1)=N[C@@H](CC(=O)OC(C)(C)C)c1nnc(C)n1-2
Described as above. The gist of the method: as §1
As for ZCCHC9 (UniProt Q8N567), the log2 fold change was 0.222.
Same read-out and setting: to ZWILCH (UniProt Q9H900) belongs 0.037; to YWHAB (UniProt P31946), -0.004.
As for ZBTB43 (UniProt O43298), the log2 fold change was -0.097.
Consider YWHAQ (UniProt P27348), for which the log2 fold change was -0.089.
Consider ZDHHC17 (UniProt Q8IUH5), for which the log2 fold change is -0.039.
Take ZNF609 (UniProt O15014): the log2 fold change was 0.14.
Same read-out and setting: in the case of ZFPL1 (UniProt O95159) it was -0.042.
As to ZMYM3 (UniProt Q14202), the log2 fold change is 0.043.
On to ZNF622 (UniProt Q969S3), for which the log2 fold change is -0.016.
Regarding ZNF239 (UniProt Q16600), the log2 fold change was -0.082.
On to ZW10 (UniProt O43264), for which the log2 fold change was -0.004.

Compound in a further test: c1ccc([C@@H]2C[C@H]2NC2CCNCC2)cc1
The test is described as above. The gist of the method:
as §1
ZCCHC9 (UniProt Q8N567): the log2 fold change is 0.023.
With ZWILCH (UniProt Q9H900), the log2 fold change is 0.002.
As for YWHAB (UniProt P31946), the log2 fold change is -0.03.
Still for that read-out and setting: in the case of ZBTB43 (UniProt O43298) it was -0.08; in that of YWHAQ (UniProt P27348), -0.083; in that of ZDHHC17 (UniProt Q8IUH5), -0.011.
For ZNF609 (UniProt O15014), the log2 fold change is 0.073.
Take ZFPL1 (UniProt O95159): the log2 fold change is -0.032.
Turning to ZMYM3 (UniProt Q14202), the log2 fold change is 0.103.
As for ZNF622 (UniProt Q969S3), the log2 fold change was -0.049.
Turning to ZNF239 (UniProt Q16600), the log2 fold change is 0.06.
In the case of ZW10 (UniProt O43264), the log2 fold change is 0.
